The term inhibition denotes the change of the read-out against control, counted positive when it falls.

In all, about 330,000 compounds went through this assay and about 5,800 (1.8%) were called active. The sample holds actives, similar compounds and a random draw of the others, so the mix is not that of the screen.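 The calls were made as follows: active = inhibition above about 50% at the single tested dose (limit read from the data); inactive = the rest.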

The target of this assay is Sentrin-specific protease 6 (Homo sapiens) (UniProt Q9GZR1). Kind of assay: inhibition of human SENP6 catalytic domain – biochemical, luminescence, uHTS, primary screen (AID 2599).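 Also: plate controls were DMSO wells with enzyme for no effect and DMSO wells lacking enzyme for full effect.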 The conditions noted are these: Recombinant SENP6 catalytic domain, aminoluciferin luminescence; at 10 µM; active compounds read high.
Chain of Sentrin-specific protease 6 (Homo sapiens) (Q9GZR1 628-1112 limits assumed): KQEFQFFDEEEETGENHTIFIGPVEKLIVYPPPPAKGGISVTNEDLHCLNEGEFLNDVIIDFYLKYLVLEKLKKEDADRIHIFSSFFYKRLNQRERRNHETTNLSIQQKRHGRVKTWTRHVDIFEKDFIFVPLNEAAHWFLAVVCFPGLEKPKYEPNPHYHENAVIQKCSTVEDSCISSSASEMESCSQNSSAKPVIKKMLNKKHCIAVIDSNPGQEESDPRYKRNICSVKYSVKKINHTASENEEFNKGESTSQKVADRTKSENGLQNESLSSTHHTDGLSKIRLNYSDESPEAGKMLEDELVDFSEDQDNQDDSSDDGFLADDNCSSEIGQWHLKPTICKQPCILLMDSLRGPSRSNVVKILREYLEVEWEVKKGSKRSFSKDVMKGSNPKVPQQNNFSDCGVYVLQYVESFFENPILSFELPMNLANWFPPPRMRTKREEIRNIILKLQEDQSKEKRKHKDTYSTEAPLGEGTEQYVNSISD
Turning to `CC(C)(C)CC(C)(C)NCC(O)COCCOc1ccc(Br)cc1` (stereo not drawn), the inhibition was 9.07% (inactive). Then `c1ccc(-n2nnnc2NC2CCCCCC2)cc1`, with -14.3% (inactive); and `c1ccc(C[C@H]2CNCCN2CCC23CC4CC(CC(C4)C2)C3)cc1`, with 1.32% (inactive). Then `O=C(c1ccc2ccccc2n1)N1CCN(c2ccccc2Cl)CC1`, with 5.78% (inactive); and `COc1ccc(CCNC(=O)C(=O)NCC2OCCN2S(=O)(=O)c2cccs2)cc1OC` (stereo not drawn), with -6.36% (inactive). For the compound `CCOc1ccc(NC(=S)NC(=O)/C=C/c2ccc(OC)cc2)c([N+](=O)[O-])c1`, the inhibition was -2.86% (inactive). Then `c1ccc(-c2noc(-c3cccs3)n2)nc1`, with 92% (active). Then `Fc1ccc2nc(Nc3nc4c(s3)CCCC4)sc2c1`, with 34.4% (inactive); and `CCCCN(C(=O)COc1ccc(NC(C)=O)cc1)C1CCS(=O)(=O)C1` (stereo not drawn), with -10.3% (inactive); and `CCCc1ccc(OCCNC(=O)c2ccco2)cc1`, with 14.5% (inactive). Then `COc1ccccc1-c1nnc(NC(=O)c2ccc3ncsc3c2)o1`, with -1.73% (inactive). On to `Cc1ccccc1Nc1nc(-c2cccnc2)cs1`, for which the inhibition is 47.4% (inactive). Then `Cc1cccc(/C=N/NC(=O)CNc2cccc3ccccc23)n1`, with 78.3% (active); and `Cc1ccc(NC(=O)c2cc(-c3ccccc3O)n[nH]2)cc1C`, with -12.4% (inactive).

As for `CC(NC(=O)COC(=O)c1ccc2ccccc2n1)c1ccccc1` (stereo not drawn), the inhibition is -2.28% (inactive). Then `Cc1cccc(-c2noc(CCC(=O)NC3CCCC3)n2)c1`, with -13.6% (inactive); and `COc1ccc(/C=C2\SC(=S)N(CC(=O)NNC(=O)c3ccncc3)C2=O)cc1`, with -3.66% (inactive); and `Fc1ccccc1-c1cc2cc3c(cc2cn1)OCO3`, with 75.8% (active). With `COc1ccccc1C(=O)NCCC(=O)NC(C)CCc1ccccc1` (stereo not drawn), the inhibition was -4.44% (inactive). Then `COc1ccc(-c2cn3ccc(C)cc3n2)cc1`, with -9.63% (inactive). For the compound `CCOc1ccc(C(=O)Nc2cccc(-c3ccc4nncn4n3)c2)cc1`, the inhibition was 5.7% (inactive). Then `c1ccc2[nH]c(-c3nc4ccccc4[nH]3)nc2c1`, with 97.2% (active). Consider `CC1(C)C2CCC13CS(=O)(=O)NC3C2` (stereo not drawn), for which the inhibition was -8.89% (inactive). Then `Cc1cccc(OCC(=O)Nc2ccccc2F)c1`, with 56.4% (active).

With `COc1cccc(-n2nc(C(=O)N3CCN(Cc4ccccc4)CC3)c3ccccc3c2=O)c1`, the inhibition is -0.104% (inactive). Then `O=C(COc1ccc([N+](=O)[O-])cc1Cl)Nc1ccc2[nH]c(=O)[nH]c2c1`, with -8.3% (inactive); and `CCCc1cc(C(=O)Nc2ccc(Cl)cn2)cs1`, with 86.5% (active).

With `O=C(O)CC(c1ccccc1F)N1Cc2ccccc2C1=O` (stereo not drawn), the inhibition is -11.5% (inactive).

For `OCC[C@H]1C[C@H](O)[C@@H](O)[C@]2(CCCCO2)O1`, the inhibition is -7.27% (inactive).

For `COc1cc(/C=N/Nc2nn3cnnc3c3ccccc23)cc(OC)c1OC`, the inhibition was 2.31% (inactive).

`CCOC(=O)c1sc(NC(=O)c2sc(C)nc2C)nc1C`: the inhibition was 15.3% (inactive). Regarding `Cc1cccc(OCCC(=O)Nc2ccccc2C(N)=O)c1`, the inhibition is -32.4% (inactive). Then `COc1cccc(-c2ccc3c(c2)S(=O)(=O)c2cccc(C(=O)O)c2C3=O)c1OC`, with -1.89% (inactive); and `CC[C@]1(c2ccccc2OC)C(=O)N(C(=O)OC)N1C(=O)OC`, with 0.734% (inactive). Then `Cc1ccc(-c2cc(C(=O)N/N=C/C=C/c3ccccc3)n[nH]2)o1`, with 1.41% (inactive); and `CCOc1ccc(N2C(=O)CSC2=NC#N)cc1`, with -18.7% (inactive); and `CN(C(=O)c1cccc(NC(=O)C2CCN(C(=O)OC(C)(C)C)CC2)c1)C1CCC1`, with -7.07% (inactive).

In the case of `Cc1ccc2cc(/C=N/Nc3ccc(C(=O)O)cc3)c(Cl)nc2c1`, the inhibition is -25% (inactive).

Consider `COc1ccc(C(=O)Nc2nc(-c3ccc(OC)cc3)c(-c3ccc([N+](=O)[O-])cc3)s2)cc1`, for which the inhibition was -31.8% (inactive).

In the case of `CCn1cc(-c2cc(C(=O)O)on2)c(C)n1`, the inhibition was 15.3% (inactive). `Cc1nnc2n1N=C(c1ccccc1)CS2`: the inhibition is 0.225% (inactive).

As to `COC(=O)c1ccc(S(=O)(=O)N2CCc3ccccc3C2)cc1`, the inhibition was -14.9% (inactive). Then `CC(CO)(CO)NC(=O)c1ccc(=O)[nH]n1`, with -1.98% (inactive). Then `Cc1ccc2cccc(S(=O)(=O)N3CCN(c4ccccc4F)CC3)c2n1`, with -3.25% (inactive). Regarding `CC(C)Sc1ncnc2c1cnn2-c1ccccc1`, the inhibition was 38.9% (inactive). Turning to `Cn1nnnc1SCC(=O)Nc1cccc(S(=O)(=O)N2CCCCC2)c1`, the inhibition was -12.9% (inactive). Then `CC(=O)Nc1ccc(/C=N/NC(=O)c2cccs2)cc1`, with 58.1% (active); and `N/C(=N\OC(=O)c1ccc([N+](=O)[O-])cc1)c1ccccn1`, with 93.3% (active). Then `COc1cc(SC)ccc1C(=O)NNC(=O)C1COc2ccccc2O1` (stereo not drawn), with -13.5% (inactive); and `Cc1ccnc(Nc2nc3ccccc3s2)n1`, with 78.6% (active); and `Cc1csc(OCC(=O)Nc2ccc(C)c(C)c2)n1`, with -7.65% (inactive). Turning to `CCCc1ccc(-c2c(C)sc(NC(=O)c3ccnn3C)c2C#N)cc1`, the inhibition was -0.479% (inactive). Then `Cc1ccc(-c2nc3ccccc3[nH]2)cc1N`, with 91% (active).

As for `O=C(COC(=O)c1ccccn1)Nc1cccc2ccccc12`, the inhibition was -9.05% (inactive).

For `CCCNC(=S)NC1CC2CCCC(C1)N2CC(C)C` (stereo not drawn), the inhibition was -7.92% (inactive). Then `CCn1c(CN2C(=O)CSc3ccccc32)n[nH]c1=S`, with 5.59% (inactive). Then `CC(C)(C)C(=O)NCCCNc1ccc([N+](=O)[O-])cc1`, with -25.9% (inactive); and `Cc1c(C(N)=O)sc2ncn(CCOc3ccccc3)c(=O)c12`, with -16.1% (inactive). Then `CC(C)CCNC(=O)CC1C(=O)N(Cc2ccccc2)C(C)c2nc3ccccc3n21` (stereo not drawn), with -1.07% (inactive); and `COc1ccccc1N=Cc1c(O)c2ccccc2oc1=O`, with 81% (active); and `COc1cc(N=Cc2c(O)c3ccccc3oc2=O)c(OC)cc1Cl`, with -7.87% (inactive).

As for `CC(=O)c1sc(N/N=C\c2ccc(C)cc2)nc1C`, the inhibition is 23.9% (inactive). Then `O=C(Nc1c2c(nn1-c1cccc(Cl)c1)CS(=O)(=O)C2)c1cccs1`, with -6.08% (inactive); and `Cc1ccc(N2C(=O)C3C4C=CC(CC4)C3C2=O)cc1Cl` (stereo not drawn), with 14.5% (inactive).

For the compound `COc1ccccc1C(=O)Nn1cnnc1`, the inhibition is -21.9% (inactive). Then `CN(C)C(=O)CSc1n[nH]c(-c2ccco2)n1`, with 0.308% (inactive); and `COCCCNC(=O)CN1CCN(Cc2ccccc2Cl)C1=O`, with -5.23% (inactive).

With `Cc1ccc2cc3cc(C(=O)N4CCCCCC4)oc3nc2c1`, the inhibition is 57.1% (active). Then `CC(C)C(=O)Nc1cccc(C(=O)Nc2ccc3c(c2)OCO3)c1`, with 33.6% (inactive); and `COc1ccc(-c2csc(Cc3nc(O)cs3)n2)cc1`, with 25.6% (inactive); and `COC(=O)c1ccc(/C=C/c2c(-c3ccc(OC)cc3)sc3ccccc23)cc1`, with 17.2% (inactive). With `O=C(O)/C=C/c1ccc(S(=O)(=O)N2CCCCCC2)cc1`, the inhibition was 16.2% (inactive). Then `COc1cc(/C=C/C(=O)OCC(=O)NC(=O)NCc2ccccc2)ccc1OCC#N`, with -0.36% (inactive); and `COc1cccc(C(=O)c2cc3ccc(O)cc3oc2=O)c1`, with 101% (active); and `Cc1ccc(O)c(NC(=O)c2cc(-c3ccco3)on2)c1`, with 62.9% (active). Then `CNC(=O)c1cc2c(ccc3ccccc32)oc1=N`, with 6.2% (inactive); and `CCC(NC(=O)c1cc(COc2ccc(F)c(F)c2)on1)c1ccncc1` (stereo not drawn), with 12.2% (inactive); and `O=C(Nc1nc2ccccc2s1)c1ccc2c(c1)OCO2`, with 94.8% (active).

On to `Cc1cc2nc(SCCN3CCOCC3)[nH]c2cc1C`, for which the inhibition was 1.61% (inactive).

Turning to `CC(OC(=O)CNS(=O)(=O)/C=C/c1ccccc1)C(=O)Nc1ccc(S(=O)(=O)N2CCCC2)cc1` (stereo not drawn), the inhibition is 1.69% (inactive). Then `COc1ccc([N+](=O)[O-])cc1N(CC(=O)Nc1ccccc1C(=O)N1CCOCC1)S(C)(=O)=O`, with -14.4% (inactive). `Cc1ccccc1CSc1nnc(-c2ccccn2)n1N`: the inhibition was 7.46% (inactive).

In the case of `CCCCCCC12CCC(C(=O)O)(CC1)CC2`, the inhibition was -27.4% (inactive). Then `Cc1cccc(/C(N)=N/OC(=O)c2ccccc2Cl)c1`, with 86.2% (active); and `COc1ccc(-c2[nH]nc(-c3ccccc3)c2-c2nc3ccccc3[nH]2)cc1`, with -1.01% (inactive); and `CCCn1nnc(NC(=O)COc2ccc(CC)cc2)n1`, with 1.27% (inactive). Turning to `O=C(Nc1ccccc1)c1ccc2c(c1)OCO2`, the inhibition was 85.1% (active). Then `O=C(c1ccc(F)cc1)c1cn(Cc2ccc(F)cc2)c2cc3c(cc2c1=O)OCCO3`, with -4.67% (inactive). As to `COc1ccc(C(=O)NCC(=O)N/N=C/c2ccc([N+](=O)[O-])s2)cc1OC`, the inhibition was 48.9% (inactive).

For the compound `Cc1csc(NC(=O)c2ccc(C)s2)n1`, the inhibition is 0.083% (inactive). Then `CCOc1ccc2[nH]c(=O)c(C(c3nnnn3CCOC)N3CCOCC3)cc2c1` (stereo not drawn), with 7.39% (inactive). Then `CC(=O)Nc1nc(N(C)C)nc(N(C)C)n1`, with -13.9% (inactive). For `COc1ccc(-n2nnnc2-c2nc3ccccc3s2)cc1`, the inhibition is 54.6% (active). With `COc1ccc(-c2csc(Nc3ccccn3)n2)cc1`, the inhibition is 81.9% (active). In the case of `C=CCC(C(=O)c1ccccc1)[N+](C)(C)CC=C` (stereo not drawn), the inhibition was -7.76% (inactive). Then `O=C(NC1CC1)C1CCCN(C(=O)NC2CCCCC2)C1` (stereo not drawn), with -5.19% (inactive); and `Cc1ccc(Cn2ccc(NC(=O)C3C4CCC(C4)C3C(=O)O)n2)cc1` (stereo not drawn), with 13.1% (inactive). Then `Nc1nc(NCC(=O)O)nc(N2CCCCCC2)c1[N+](=O)[O-]`, with 11.1% (inactive).

For the origin of these results see PubChem BioAssay AID2599 (Sanford-Burnham Center for Chemical Genomics, 2010).
